From PubChem
IL1B secr inh – inhibitors of inflammasome signaling (IL-1 beta secretion); AID 743279; actives 4.7% (n = 360,000); THP-1 LPS/ATP IL-1B secretion, AlphaLISA, 16 h; stronger effect = lower value; activity change, % at 57.5 µM; in the data active = activity change below about -50%; inconclusive = mostly about -30% to -49%
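THP-1 cells pretreated 1 hr with compounds (up to 57.5 uM final), then stimulated with LPS (250 ng/mL final) plus ATP (1.25 mM final); secreted IL-1B measured by AlphaLISA after 16 hr, decreased signal indicating inhibition.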
HepG2 viability – kills HepG2 cells in TGF-b inhibitor counter-screen; actives 0.76% (n = 410,000); Potency, µM (titrated, usually from 46.1 µM), most hits filed as cytotoxic; HepG2 CAGA-GFP viability, ATP luminescence, 18 h
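CellTiter-Glo luminescence gave cytotoxicity after 18 hours at 37 degrees C. The cells were HepG2 CAGA-GFP in 1% FBS DMEM, stimulated with 500 pg/mL TGF-beta after compound addition. %Activity was normalised to no-cell wells (complete cell-killing) and DMSO (no toxicity), and curves were fitted and classified.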
ATXN2 expr inh – reduces ATXN2 reporter expression in HEK-293 cells; HEK-293 ATXN2-luciferase reporter, luminescence, 24 h; Potency, µM (series often up to 57 µM), usual class: inhibitors; actives 0.72% (n = 360,000); note: nearly all actives have a fitted effect of over 55% in size
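qHTS (up to 57 uM final) was run with 24 h compound exposure of reporter cells at 37 °C. Each well was multiplexed: SteadyGlo luminescence measured ATXN2-luciferase expression after a fluorogenic Gly-Phe-AFC viability readout (25 uM final).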
S2 tox – reduces viability in counter-screen for ATXN expression inhibitors; S2 cells (HEK-293 line with an ATXN2-luciferase reporter) viability, CellTiter-Fluor protease fluorescence, 24 h; Potency, µM (top dose mostly 56.7 µM), most hits filed as cytotoxic; actives 0.49% (n = 400,000); note: nearly all actives have a fitted effect of over 40% in size
TGFb SMAD3 inh – blocks TGF-b signaling; Potency, µM (top dose mostly 46.1 µM), most hits filed as inhibitors; HepG2 CAGA-GFP TGF-b/SMAD3 reporter, GFP fluorescence, 18 h; TGF-beta stimulated, 500 pg/mL final; actives 1.2% (n = 410,000); note: nearly all actives have a fitted effect of over 65% in size
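HEPG2 CAGA-GFP, 1000 cells/well; 2 h settle, 37 C; cpd via pin tool; TGF-b 500 pg/mL final; 18 h, 37 C; GFP imaging ex488/em500-530; %Activity normalised to -TGF-b and +DMSO controls; CRC fit, curve class.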
Numbers stand for hits; [ ] = another dose, or the depositor's remark. Sampled rows, rich in hits. Any-hit rate of the full collection: about 5.7%. Unless noted, calls come from the whole dose curve; as a rule, active = well fitted curve in the direction sought with a large enough effect; inconclusive = small, poorly fitted or top-dose-only effect, or another doubt; inactive = no such curve, though single readings can be large; an effect the other way counts as inactive or inconclusive.

N#Cc1sc2nc(N3CCCCC3)c3c(c2c1N)CCCC3 was read as IL1B secr inh inactive, HepG2 viability inactive, ATXN2 expr inh inactive, S2 tox inactive and TGFb SMAD3 inh 11.2µM.
Screening COc1cc(CN2C(=O)CC[C@@H]3CN(Cc4ccccn4)CC[C@@H]32)cc(OC)c1OC returned S2 tox inactive.
CCOC(=O)c1cc(-c2ccccc2)n(CCC(=O)N2CCN(c3ccc(OC)cc3)CC2)c1C was read as IL1B secr inh -60, HepG2 viability inactive, ATXN2 expr inh inactive, S2 tox inconclusive and TGFb SMAD3 inh inactive.
Screening Cc1cnc(-n2ncc(C(=O)NCc3ccncc3)c2C(C)C)nc1-c1ccc(F)cc1 returned S2 tox inactive.
COc1ccccc1N(C)S(=O)(=O)c1ccc(C(=O)Nc2ccc(N3CCOCC3)cc2)cc1 was read as IL1B secr inh -68, HepG2 viability inactive, ATXN2 expr inh inconclusive, S2 tox inactive and TGFb SMAD3 inh inactive.
`O=C(NCC(O)CO)c1ccc2[nH]c3ccccc3c2c1` (centres undefined) gave IL1B secr inh inactive, HepG2 viability inactive, ATXN2 expr inh inactive, S2 tox inactive and TGFb SMAD3 inh inconclusive.
Screening COc1ccc(N2C(=O)CC(Sc3ncn[nH]3)C2=O)c(OC)c1 (centres undefined) returned IL1B secr inh inactive, HepG2 viability inactive, ATXN2 expr inh 22µM and TGFb SMAD3 inh inconclusive.
Screening Cc1ccc(OCc2nc(C#N)c(NCCc3ccccc3)o2)cc1 returned HepG2 viability inactive and TGFb SMAD3 inh 22µM.
For Cc1cc(C)nc(/N=C(\N)Nc2ccc(F)c([N+](=O)[O-])c2)n1 the results were IL1B secr inh -92, HepG2 viability inactive, ATXN2 expr inh inactive, S2 tox inactive and TGFb SMAD3 inh inactive.
`COCCN=C1N[C@@H](c2ccccc2)C(C(=O)OC)=C(C)N1Cc1ccccc1` gave IL1B secr inh inactive, HepG2 viability inactive, ATXN2 expr inh inactive, S2 tox inactive and TGFb SMAD3 inh inactive.
COCCCNC(=O)c1c(NC(=O)Cc2coc3c(C)c(C)ccc23)sc2c1CCCC2 was read as HepG2 viability inactive, ATXN2 expr inh inactive, S2 tox inactive and TGFb SMAD3 inh inactive.
`O=S(=O)(Nc1ccc(Br)cc1)c1cccc2nonc12` gave IL1B secr inh inactive, HepG2 viability inactive, ATXN2 expr inh inactive, S2 tox inactive and TGFb SMAD3 inh inactive.
For COc1cccc2oc3ccc(C#CC4(N)CCCCC4)cc3c(=O)c12 the results were IL1B secr inh -97, HepG2 viability inactive, ATXN2 expr inh inconclusive, S2 tox inconclusive and TGFb SMAD3 inh inconclusive.
CC(=O)C(=Cc1cccc(C#N)c1)C(=O)c1ccccc1 was read as IL1B secr inh -118, HepG2 viability inactive, ATXN2 expr inh inconclusive, S2 tox inactive and TGFb SMAD3 inh inconclusive.
c1ccc(Nc2c(-c3c[nH]c4ccccc34)nc3ccccn23)cc1 was read as HepG2 viability inactive, ATXN2 expr inh inactive, S2 tox inactive and TGFb SMAD3 inh inactive.
O=C(CSc1n[nH]c(=O)n1C1CC1)N1N=C(c2ccc(Cl)cc2)CC1c1ccco1 (centres undefined) was read as IL1B secr inh inconclusive, HepG2 viability inactive, S2 tox inconclusive and TGFb SMAD3 inh inconclusive.
Screening O=c1oc2ccccc2cc1-c1csc(Cc2nc(-c3ccc(Br)cc3)cs2)n1 returned IL1B secr inh inactive, HepG2 viability inactive, ATXN2 expr inh inactive, S2 tox inconclusive and TGFb SMAD3 inh inactive.
Clc1cccc(Cc2c(-c3ccco3)nc3ccc(Br)cn23)c1 was read as IL1B secr inh inactive, HepG2 viability inactive, ATXN2 expr inh inconclusive and TGFb SMAD3 inh 13µM.
COc1ccc(OC)c(-c2c3cc(O)c(=O)cc-3oc3cc(O)c(O)cc23)c1 was read as IL1B secr inh inactive, HepG2 viability inactive, ATXN2 expr inh inconclusive, S2 tox 20µM and TGFb SMAD3 inh inconclusive.
`COc1ccc(C2=NN(CN3C(=O)C(=O)c4ccccc43)C(c3cccc([N+](=O)[O-])c3)C2)cc1` (centres undefined) gave IL1B secr inh -65.9, HepG2 viability inactive, ATXN2 expr inh inactive, S2 tox inactive and TGFb SMAD3 inh inactive.
Cc1occc(=O)c1OC(=O)Nc1ccc(Cl)c(Cl)c1 was read as IL1B secr inh -78, HepG2 viability inactive, ATXN2 expr inh inactive, S2 tox inconclusive and TGFb SMAD3 inh 10µM.
`CCOC(=O)CSc1nc(C)c(C(C)=O)cc1C(N)=O` gave IL1B secr inh -57, HepG2 viability inactive, ATXN2 expr inh inactive[11.3 µM], S2 tox inactive and TGFb SMAD3 inh inactive.
`CCOC(=O)CSc1nc2sc3c(c2c(=O)n1Cc1ccccc1)CC(C)CC3` (centres undefined) gave HepG2 viability inactive and TGFb SMAD3 inh inactive.
Cc1cc(C)cc(NC(=O)CNC(c2ccccc2)c2ccccc2)c1 was read as IL1B secr inh inactive, HepG2 viability inactive, ATXN2 expr inh inactive, S2 tox inactive and TGFb SMAD3 inh inactive.
Screening Cc1cc(C)cc(N(CC(=O)N/N=C/c2ccncc2)S(=O)(=O)c2ccccc2)c1 returned IL1B secr inh -54.0, HepG2 viability inactive, ATXN2 expr inh inactive, S2 tox inactive and TGFb SMAD3 inh inactive.
Screening Cc1cc(=O)n2nc(N3CCC(C(=O)Nc4c(C)cccc4C)CC3)sc2n1 returned HepG2 viability inactive, ATXN2 expr inh inactive, S2 tox inactive and TGFb SMAD3 inh inconclusive.
`Cc1cc[n+](CC[n+]2ccc(C)cc2)cc1` gave IL1B secr inh inactive, HepG2 viability inactive, ATXN2 expr inh inactive, S2 tox inactive and TGFb SMAD3 inh inactive.
COc1ccc(C=C(C(C)=O)C(=O)c2ccccc2)cc1 was read as IL1B secr inh -94, HepG2 viability inactive, ATXN2 expr inh inactive, S2 tox inactive and TGFb SMAD3 inh inactive.
CC(C)CCNC(=O)c1ccc(CSCc2cccc(F)c2)o1 was read as IL1B secr inh -62.9, HepG2 viability inactive, ATXN2 expr inh inactive, S2 tox inactive and TGFb SMAD3 inh inactive.
CC/C(=C/c1ccccc1OC)c1cc(-c2ccccc2)cc2oc3ccccc3c12 was read as HepG2 viability inactive and TGFb SMAD3 inh inactive.
Screening Cc1cc2oc(=O)sc2cc1NS(=O)(=O)c1cccc2cccnc12 returned IL1B secr inh -69, HepG2 viability inactive, ATXN2 expr inh inactive, S2 tox inactive and TGFb SMAD3 inh inactive.
`O=C(C[n+]1ccc(C(=O)c2ccccc2)cc1)Nc1ccc(C(F)(F)F)cc1` gave IL1B secr inh -60.0, HepG2 viability inactive, ATXN2 expr inh inactive, S2 tox inactive and TGFb SMAD3 inh inactive.
